Screening data deposited in PubChem by several laboratories.
The list is not random: actives were taken first. Their share in the collection is about 27%.
Cav3 T inh – inhibitors of human Cav3.2 T-type calcium channel | O95180 | Cav3.2-expressing cells, Fluo-4 calcium fluorescence FDSS; stronger effect = lower value | B-score at 10 µM | 100,000 tested, 4% active;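 active = single-dose well whose peak fluorescence ratio is a statistical outlier from its plate by either plate-standardised score or position-corrected B-score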
CYP2C19 activ – activators of human cytochrome P450 2C19; P33261; recombinant CYP2C19, luciferin-H EGE luminescence; stronger effect = higher value; 0 = fully inhibited enzyme, 1 = untreated enzyme; activation factor at 5 µM; 96,000 tested, under 10 active; AID 1025;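 active = activation factor of at least 2 at 5 µM in the primary screen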
CYP2C19 inhib – inhibitors of human CYP2C19. CYP2C19 Supersomes, luciferin-H EGE luminescence, 30 min. inhibition, % at 5 µM. 96,000 tested, 21% active. AID 778;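 active = CYP2C19 inhibition above a set limit at 5 µM in the primary screen, cut at about 50% in these data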
CYP2C9 act – activators of human CYP2C9; P11712; recombinant CYP2C9, luciferin-H conversion, luminescence; stronger effect = higher value; factor 1 = untreated enzyme, 0 = blocked; activation factor at 5 µM; 96,000 tested, 1.4% active;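 active = activation factor of 2 or more for CYP2C9 at a 5 µM dose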
Target sequence (P11712 whole entry, looked up): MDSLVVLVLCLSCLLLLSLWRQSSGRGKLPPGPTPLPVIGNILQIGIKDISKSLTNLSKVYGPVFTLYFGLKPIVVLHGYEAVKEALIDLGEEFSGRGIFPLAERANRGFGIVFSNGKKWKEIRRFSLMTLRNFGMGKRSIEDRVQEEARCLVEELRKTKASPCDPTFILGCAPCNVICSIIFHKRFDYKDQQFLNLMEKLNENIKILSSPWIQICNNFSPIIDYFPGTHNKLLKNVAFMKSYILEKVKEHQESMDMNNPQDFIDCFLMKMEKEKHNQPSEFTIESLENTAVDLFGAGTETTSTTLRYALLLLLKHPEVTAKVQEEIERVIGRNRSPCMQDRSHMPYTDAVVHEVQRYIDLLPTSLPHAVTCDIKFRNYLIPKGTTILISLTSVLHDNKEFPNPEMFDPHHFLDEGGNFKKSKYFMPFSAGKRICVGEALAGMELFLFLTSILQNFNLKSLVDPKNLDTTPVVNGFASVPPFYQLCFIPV
CYP2C9 inhib – inhibitors of human CYP2C9. P11712. CYP2C9 Supersomes, luciferin-H conversion, luminescence. inhibition, % at 5 µM. 96,000 tested, 20% active. AID 777;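 active = blocking of liver enzyme CYP2C9 beyond about 50% at 5 µM, limit read from the data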
A number is an active result; i = inactive; nt = no result given.

SMILES	Cav3 T inh	CYP2C19 activ	CYP2C19 inhib	CYP2C9 act	CYP2C9 inhib
O=C(CSc1nnc(C2CC2)n1Cc1ccccc1)N1CCN(S(=O)(=O)c2ccccc2)CC1	nt	i	i	i	i
N#CC12CCCCC1CC1CCCCC1(C#N)N2Cc1cccnc1 (centres undefined)	i	i	i	i	i
O=C(CN1CCN(Cc2ccccc2F)C1=O)NCCc1ccc(Cl)cc1	i	i	66	i	88
Cc1nn(Cc2ccc(Cl)cc2Cl)c(C)c1NC(=O)c1nn(C)cc1Cl	i	i	i	i	i
Cc1ccc(CN2CCN(C(=O)C3CCC3)CC2)cc1	i	nt	nt	nt	nt
c1ccc(-n2nnnc2OCCOc2nnnn2-c2ccccc2)cc1	i	i	i	i	i
CCCCOc1ccc(/C=c2\sc3ncnn3c2=O)cc1	i	i	i	i	i
CC(C)[C@H](NC(=O)Nc1ccc(Oc2ccccc2)cc1)C(=O)O	i	i	i	i	i
Cc1cc(C)c(S(=O)(=O)c2ccccc2C(=O)O)c(C)c1	i	i	i	i	i
Cc1cc(F)ccc1NCc1cccnc1	i	i	50.0	i	i
O=C(O)Cn1nnnc1-c1ccc(F)cc1	i	i	i	i	i
COc1ccc(N(C)S(=O)(=O)c2cccc(C(=O)Nc3ccc(-n4cnnn4)cc3)c2)cc1	i	i	70	i	85
O=C(c1ccccc1[N+](=O)[O-])N1CCC(Cc2ccccc2)CC1	i	i	66	i	60
c1ccc(OCc2nc(-c3ccccc3)no2)cc1	i	i	72.2	i	i
Cc1ccc(NC(=O)N2CCc3ccccc3C2)cc1	i	i	93	i	i
CCCn1cc(S(=O)(=O)CC(=O)NC2CCCCC2)c2ccccc21	i	nt	nt	nt	nt
Cc1ccc(S(=O)(=O)Cc2ccc(C(=O)O)o2)cc1	i	i	i	i	i
COC(=O)C1CCN(C(=O)c2ccccc2Oc2ccccc2)CC1	i	i	78.7	i	55.2
COc1ccccc1C(=O)CSc1n[nH]c(N)n1	i	i	i	3	i
Cn1c(CN2CCCC2)nc2cc(NS(=O)(=O)c3ccccc3)ccc21	i	i	i	i	i
Cc1nc(CC(=O)N2CCN(c3cccc(C)c3C)CC2)cs1	nt	i	84	i	i
CCN(CC)CC(C)OC(=O)COc1ccc(OC)cc1 (centres undefined)	i	nt	nt	nt	nt
CC(C)NS(=O)(=O)c1ccc(OCC(=O)NCc2cccnc2)cc1	i	i	i	i	i
CCCCN1CC[C@H]2C=CC[C@@H](C(=O)Nc3ccc(Cl)cc3Cl)[C@H]2C1=O	i	nt	nt	nt	nt
CC(C)OP(C)(=O)CN1CCN(CP(C)(=O)OC(C)C)CC1 (centres undefined)	i	i	i	i	i
SMILES	Cav3 T inh	CYP2C19 activ	CYP2C19 inhib	CYP2C9 act	CYP2C9 inhib
O=C1Nc2ccc(S(=O)(=O)NCc3ccccn3)c3cccc1c23	i	i	i	i	i
O=C(Nc1ccc(S(=O)(=O)N2CCCCC2)cc1)c1ccc(CN2CCc3ccccc3C2)cc1	i	i	i	i	68
COc1ccc(C(=O)O/N=C/c2c(C(F)(F)F)nn(C)c2SCc2ccccc2Cl)cc1	i	i	i	i	i
Cc1nn(C)c(C(=O)NNC(=S)Nc2ccc(F)cc2)c1[N+](=O)[O-]	i	i	i	i	51.5
CCSc1ncc(Cl)c(C(=O)N(Cc2ccc(N(C)C)cc2)C2CCS(=O)(=O)C2)n1 (centres undefined)	3.5	i	i	i	i
O=C(CN1CCOCC1)NCCC12CC3CC(CC(C3)C1)C2	i	i	54	i	i
Cc1ccc(C)c(-n2nnnc2SCC(=O)NCCC2=CCCCC2)c1	-7	i	76	i	i
CCCCCCNC(=O)c1c(O)c2ccccc2[nH]c1=O	i	i	i	i	i
CCC(c1nnnn1Cc1ccco1)N(Cc1ccccc1OC)Cc1cc2cc(C)ccc2[nH]c1=O (centres undefined)	i	i	i	i	51
Cc1sc(C(=O)NCc2cccnc2)c2nc(C)n(CC(=O)NCc3cccnc3)c(=O)c12	i	i	58.9	i	96.8
CCOC(=O)C(C(=O)Nc1nccs1)C1CCCCC1 (centres undefined)	i	i	69	i	77
CCOC(=O)N1CCN(C(=O)c2sc3nc(-c4ccc(F)cc4)cn3c2C)CC1	nt	i	64	i	69
CC(C)(C)c1cc(C(c2cccnc2)N2CCN(CCO)CC2)cc(C(C)(C)C)c1O (centres undefined)	i	i	80	i	96
Cc1oc2c(c1C(=O)Nc1cccc(C(=O)O)c1)CCCC2	i	i	i	i	i
O=C(CN1CCN(S(=O)(=O)c2ccccc2)CC1)Nc1ccc2c(c1)OCO2	i	i	i	i	i
COC(=O)c1ccc(OC(=O)c2ccc(OCc3c(C)noc3C)c(OC)c2)cc1	nt	i	i	i	i
O=C(Nc1nc2ccccc2s1)C1CC(=O)N(c2ccc(F)cc2)C1 (centres undefined)	-4.6	i	i	i	i
COc1ccc(CCN(C(=O)C(F)(F)F)C(C(=O)NC2CCCC2)c2cccs2)cc1OC (centres undefined)	i	i	85	i	88
CCc1c(C)nc2ncnn2c1NCCc1ccc(OC)cc1	i	i	63	i	85
O=S(=O)(N1CCCCCC1)N1CCN(S(=O)(=O)N2CCOCC2)CC1	nt	i	i	i	i
NC(=O)COC(=O)CCCc1nc2ccccc2s1	i	i	i	i	i
O=C(Nc1ccccc1)C1CC(=O)N(c2ccc3c4c(cccc24)CC3)C1 (centres undefined)	i	i	i	i	62.0
COc1ccc(NC(=O)CC2C(=O)N(CCc3ccccc3)C(=S)N2Cc2cccnc2)cc1 (centres undefined)	i	i	90	i	92
CCn1nnnc1-c1ccc(OC)c(S(=O)(=O)N2CCCCC2)c1	i	i	i	i	i
Cc1cc(C(=O)NCCCN2CCN(c3cc(Cl)ccc3C)CC2)n(-c2ccccc2)n1	-4.7	i	i	i	i
Cn1c(/C(C#N)=C(\O)CN2CCN(Cc3ccccc3)CC2)nc2ccccc21	i	i	i	i	i
Cc1ccc2nc(NC(=O)c3ccc(Cn4cc(Cl)cn4)o3)sc2c1	i	nt	nt	nt	nt
COC(=O)COn1c(SCC(=O)OC)nc2ccccc2c1=O	i	i	i	i	i
CC1=CN2CC(O)CN=C2C=C1 (centres undefined)	i	i	i	i	i
